# Activity calls are given as the source filed them. Unless noted, the rule behind the calls is not given here.
# Tests used:
# [1] = anti-His antibody binders, primary screen, artefact control for SMM control protein annotation, biochemical, small-molecule microarray, 635 nm fluorescence (AID 1128); settings: anti-His Alexa647 antibody binding, higher = more signal;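 note: score merges feature fluorescence with signal-to-noise for each printed compound spot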
# [2] = test system: Human papillomavirus type 1a E7 protein (residues 1-88); assay: HPV1a E7 small-molecule binders, primary screen, biochemical, small-molecule microarray, residues 1-88, 635 nm (AID 1129); settings: small-molecule microarray binding, fluorescence 635 nm; higher = more signal
# [3] = molecular target: Focal adhesion kinase 1 (Homo sapiens) (UniProt Q05397); assay: small-molecule microarray binders of FAK, primary screen, biochemical, 635/667 nm fluorescence, BSA, DTT (AID 1130); settings: PTK2 binding, 635 nm fluorescence, higher = more signal;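 note: composite of spot emission at 667 nm and signal to noise over triplicate slides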
# [4] = test system: Fibrinogen (Alexa647-labelled); assay: fibrinogen binders on compound microarrays, profiling panel, artefact control for SMM control-protein annotation, biochemical, small-molecule microarray, 635/667 nm fluorescence (AID 1131); settings: fibrinogen-A647 binding fluorescence, higher = more signal;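 note: z-score merges 667 nm fluorescence with per-spot signal-to-noise over triplicate slides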
# [5] = molecular target: Follistatin (Homo sapiens) (UniProt P19883); assay: follistatin binders on small-molecule microarrays, primary screen, biochemical, small-molecule microarray, 635/667 nm fluorescence (AID 1132); settings: FST binding, 635 nm fluorescence, higher = more signal
# [6] = molecular target: Fibroblast growth factor 2 (Homo sapiens) (UniProt P09038); assay: FGF2 binders on small-molecule microarrays, primary screen, biochemical, small-molecule microarray, 635/667 nm fluorescence (AID 1133); settings: small-molecule microarray binding, FGF2, fluorescence 635/667; higher = more signal
# [7] = mitochondrial membrane potential change in A549 cells, profiling panel, cell-based, JC-1 fluorescence, basal, 24 h, 100 nL (AID 1138); settings: higher = more signal;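 note: A549 lung adenocarcinoma cells under basal conditions with no added stimulus; test concentration not given here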
# Lefty1 = Lefty1 binders on small-molecule microarrays, primary screen, biochemical, small-molecule microarray, 635/667 nm fluorescence (AID 1139); settings: small-molecule microarray binding, fluorescence 635/667; higher = more signal
# [8] = test system: wheat germ agglutinin (Triticum aestivum), Alexa647-labelled; assay: wheat germ agglutinin binders on compound microarrays, profiling panel, artefact control for SMM control-protein annotation, biochemical, small-molecule microarray, 635/667 nm fluorescence (AID 1140); settings: WGA-A647 binding, 635 nm fluorescence, higher = more signal;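 note: score merges 667 nm feature emission with signal to noise over triplicate slides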
# [9] = molecular target: Luciferin 4-monooxygenase (Photinus pyralis) (UniProt P08659); assay: firefly luciferase enzyme inhibitors, primary screen, biochemical, luminescence, purified enzyme, 2006 set (AID 1141); settings: SteadyGlo luminescence, 30 min, higher = more signal, called active from +8 up or from −8 down;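 note: cell-free assay with purified firefly luciferase at 100 ng per well in PBS; test concentration not given here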
# [10] = test system: Wnt5a (protein binding on small-molecule microarray); assay: Wnt5a binders on small-molecule microarray, primary screen, biophysical, 635/667 nm fluorescence (AID 1142); settings: 635 nm fluorescence, higher = more signal;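 note: fluorescence read at 667 nm with signal to noise per printed feature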
# [11] = cell viability in Huh7 cells, primary screen, cytotoxicity control for HCV replication inhibitor project, CellTiter-Glo luminescence, basal, 48 h (AID 1143); settings: Huh7 HCV replicon, higher = more signal, called active from +8 up or from −8 down;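 note: Huh7 hepatoma cells carrying a hepatitis C replication reporter with no stimulus; test concentration not given here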
# [12] = P. aeruginosa biofilm formation inhibitors, primary screen, PAO1 strain, BacTiter-Glo luminescence, LB-PBS (AID 1144); settings: 12 h, higher = more signal
# [13] = CREB reporter modulators without forskolin, primary screen, cell-based, PC12, CRE-LacZ reporter, unstimulated (AID 1145); settings: no forskolin, luminescence, 4.5 h, higher = more signal, called active from +8 up or from −8 down
# [14] = CREB reporter modulators under forskolin, primary screen, cell-based, PC12, CRE-LacZ reporter, forskolin-stimulated (AID 1146); settings: luminescence, 4.5 h, higher = more signal, called active from +8 up or from −8 down;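 note: PC12 cells with 6xCRE LacZ reporter stimulated by forskolin 10 µM; beta-galactosidase reporter signal reflecting CREB driven transcription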
# [15] = molecular target: Streptavidin (Streptomyces avidinii) (UniProt P22629); assay: streptavidin binders on small-molecule microarray, primary screen, artefact control for SMM compound annotation, biophysical, 635/667 nm fluorescence (AID 1147); settings: streptavidin binding, higher = more signal;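 note: signal reflects streptavidin binding to arrayed compounds as a control protein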
# [16] = small-molecule binders of probe aInhba, primary screen, biochemical, small-molecule microarray, 635/667 nm fluorescence (AID 1148); settings: higher = more signal;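 note: score merges 667nm spot fluorescence with signal-to-noise for antibody binding to printed compounds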
# Torsin-1A (Homo sapiens) [17] = molecular target: Torsin-1A (Homo sapiens) (UniProt O14656); assay: torsin A binders from cell lysate, primary screen, small-molecule microarray, wild-type, 635/667 nm (AID 1149); settings: COS7 hTOR1A-WT lysate, 635 nm fluorescence, higher = more signal
# Torsin-1A (Homo sapiens) [18] = molecular target: Torsin-1A (Homo sapiens) (UniProt O14656); assay: small-molecule binders of mutant TOR1A in lysate, primary screen, cell lysate, small-molecule microarray, COS7 lysate, 635/667 nm fluorescence (AID 1150); settings: COS7 hTOR1A mutant lysate, 635 nm fluorescence, higher = more signal;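 note: score pools 667 nm emission and signal to noise measuring lysate protein binding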
# [19] = test system: Sonic hedgehog protein (Shh); assay: small-molecule binders of Shh protein, primary screen, biochemical, small-molecule microarray, 635/667 nm fluorescence (AID 1151); settings: small-molecule microarray binding, 635 nm fluorescence; higher = more signal;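 note: Shh protein binding to compounds spotted on small-molecule microarray slides; score combines spot fluorescence intensity with signal-to-noise across triplicate slides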
# Torsin-1A (Homo sapiens), sequence (O14656 whole entry, looked up): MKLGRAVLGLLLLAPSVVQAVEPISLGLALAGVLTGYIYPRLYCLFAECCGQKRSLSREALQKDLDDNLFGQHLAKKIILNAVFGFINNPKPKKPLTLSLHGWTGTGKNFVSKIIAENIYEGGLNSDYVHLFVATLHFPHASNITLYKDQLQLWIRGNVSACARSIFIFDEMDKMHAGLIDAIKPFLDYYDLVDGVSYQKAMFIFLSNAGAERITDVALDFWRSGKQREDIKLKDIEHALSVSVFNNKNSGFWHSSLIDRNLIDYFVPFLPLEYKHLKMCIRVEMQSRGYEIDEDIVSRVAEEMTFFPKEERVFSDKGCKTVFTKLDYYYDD
# Luciferin 4-monooxygenase (Photinus pyralis), sequence (P08659 whole entry, looked up): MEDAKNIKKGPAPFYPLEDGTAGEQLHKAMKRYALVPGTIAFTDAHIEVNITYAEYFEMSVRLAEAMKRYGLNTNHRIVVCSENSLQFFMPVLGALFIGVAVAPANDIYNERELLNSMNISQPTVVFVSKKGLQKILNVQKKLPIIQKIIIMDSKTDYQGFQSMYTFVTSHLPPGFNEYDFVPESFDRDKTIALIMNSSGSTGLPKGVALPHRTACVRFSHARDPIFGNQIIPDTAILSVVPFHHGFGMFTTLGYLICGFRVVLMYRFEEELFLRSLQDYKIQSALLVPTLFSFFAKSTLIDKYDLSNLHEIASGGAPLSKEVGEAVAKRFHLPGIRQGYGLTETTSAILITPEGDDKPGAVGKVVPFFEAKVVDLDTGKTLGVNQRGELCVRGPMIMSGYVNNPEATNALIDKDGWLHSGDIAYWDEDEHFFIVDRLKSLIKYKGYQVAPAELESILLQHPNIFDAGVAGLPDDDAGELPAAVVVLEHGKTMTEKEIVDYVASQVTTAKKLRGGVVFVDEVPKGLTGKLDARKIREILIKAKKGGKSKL
# Streptavidin (Streptomyces avidinii), sequence (P22629 whole entry, looked up): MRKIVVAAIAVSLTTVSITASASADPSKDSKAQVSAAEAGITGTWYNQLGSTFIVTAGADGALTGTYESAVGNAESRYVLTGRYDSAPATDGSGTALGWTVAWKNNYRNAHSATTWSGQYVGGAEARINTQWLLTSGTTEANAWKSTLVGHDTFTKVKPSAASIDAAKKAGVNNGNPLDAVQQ
# Follistatin (Homo sapiens), sequence (P19883 whole entry, looked up): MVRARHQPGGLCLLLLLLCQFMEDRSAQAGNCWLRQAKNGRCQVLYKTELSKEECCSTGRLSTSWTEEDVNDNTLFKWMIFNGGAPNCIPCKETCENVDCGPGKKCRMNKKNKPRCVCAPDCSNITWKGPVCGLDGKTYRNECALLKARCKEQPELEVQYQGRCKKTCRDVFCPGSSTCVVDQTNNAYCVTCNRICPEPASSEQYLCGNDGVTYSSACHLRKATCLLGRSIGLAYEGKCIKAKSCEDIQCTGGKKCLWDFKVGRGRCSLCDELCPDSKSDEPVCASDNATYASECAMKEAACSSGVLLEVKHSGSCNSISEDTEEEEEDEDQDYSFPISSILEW
# Focal adhesion kinase 1 (Homo sapiens), sequence (Q05397 whole entry, looked up): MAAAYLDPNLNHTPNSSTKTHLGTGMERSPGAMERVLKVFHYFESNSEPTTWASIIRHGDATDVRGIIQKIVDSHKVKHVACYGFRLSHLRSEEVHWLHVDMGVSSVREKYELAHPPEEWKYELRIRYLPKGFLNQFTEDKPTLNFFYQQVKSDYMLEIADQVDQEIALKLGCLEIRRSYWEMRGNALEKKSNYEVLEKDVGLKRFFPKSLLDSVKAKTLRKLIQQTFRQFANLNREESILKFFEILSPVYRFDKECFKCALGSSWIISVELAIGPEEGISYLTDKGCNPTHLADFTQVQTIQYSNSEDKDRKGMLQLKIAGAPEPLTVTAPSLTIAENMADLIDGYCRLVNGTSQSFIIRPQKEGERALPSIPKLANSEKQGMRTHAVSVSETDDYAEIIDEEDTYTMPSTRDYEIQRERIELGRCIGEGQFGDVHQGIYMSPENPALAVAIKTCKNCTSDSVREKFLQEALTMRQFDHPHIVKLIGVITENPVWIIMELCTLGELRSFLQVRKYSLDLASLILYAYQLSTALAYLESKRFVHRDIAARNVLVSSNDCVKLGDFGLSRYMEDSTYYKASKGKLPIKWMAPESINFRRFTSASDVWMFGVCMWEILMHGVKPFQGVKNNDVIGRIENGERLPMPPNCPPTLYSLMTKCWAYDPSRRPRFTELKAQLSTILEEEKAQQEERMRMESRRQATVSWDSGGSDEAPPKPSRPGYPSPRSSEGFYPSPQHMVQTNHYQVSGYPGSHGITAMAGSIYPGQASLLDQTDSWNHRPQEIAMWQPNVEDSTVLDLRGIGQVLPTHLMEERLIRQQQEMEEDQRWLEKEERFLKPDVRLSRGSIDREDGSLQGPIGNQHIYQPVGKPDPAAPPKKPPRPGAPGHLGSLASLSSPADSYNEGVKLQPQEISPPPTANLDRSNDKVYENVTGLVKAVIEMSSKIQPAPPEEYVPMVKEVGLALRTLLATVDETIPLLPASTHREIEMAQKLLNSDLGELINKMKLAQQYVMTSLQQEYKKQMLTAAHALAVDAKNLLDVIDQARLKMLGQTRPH
# Fibroblast growth factor 2 (Homo sapiens), sequence (P09038 whole entry, looked up): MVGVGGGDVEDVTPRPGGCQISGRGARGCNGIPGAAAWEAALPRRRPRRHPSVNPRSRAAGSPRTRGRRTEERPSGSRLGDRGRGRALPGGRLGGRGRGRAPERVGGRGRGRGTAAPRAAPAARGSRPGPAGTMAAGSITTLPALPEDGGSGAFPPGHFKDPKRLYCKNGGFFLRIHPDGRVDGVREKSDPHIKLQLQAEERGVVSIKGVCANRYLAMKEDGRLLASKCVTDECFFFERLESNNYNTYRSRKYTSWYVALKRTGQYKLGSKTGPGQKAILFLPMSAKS
SMILES,composite z-score [1],composite z-score [2],composite z-score [3],composite z-score [4],composite z-score [5],composite z-score [6],z-score [7],composite z-score (Lefty1),composite z-score [8],z-score [9],composite z-score [10],z-score [11],z-score [12],z-score [13],z-score [14],composite z-score [15],composite z-score [16],composite z-score (Torsin-1A (Homo sapiens) [17]),composite z-score (Torsin-1A (Homo sapiens) [18]),composite z-score [19]
COC(=O)[C@@]1(Cc2ccc(F)cc2)[C@H]2c3cc(C(=O)N(C)C)n(CCc4ccc(O)c(OC)c4)c3C[C@H]2CN1C(=O)c1ccccc1,0.339,0.923,0.0947,0.886,0.472,0.741,0.345,-0.244,0.312,0.215 (inactive),2.23,0.462 (inactive),-0.0301 (inactive),0.783 (inactive),0.15 (inactive),0.637,1.62,0.334,0.234,-0.804
CCCC[C@@H]1C[C@H]1[C@@H](NC(=O)c1cccs1)c1ccc(C(F)(F)F)cc1,0.904,-0.654,-0.0276,-0.364,0.301,-0.38,0.503,0.222,-0.945,1.2 (inactive),-0.553,-0.368 (inactive),0.195 (inactive),0.962 (inactive),1.57 (inactive),0.189,-0.147,-0.848,-0.589,0.652
C=CC[C@@]1(C(=O)N2CCOCC2)N=C(c2ccc(OCCCO)cc2)O[C@@H]1c1ccccc1CN=[N+]=[N-],3.06,1.23,0.201,0.905,1.35,1.45,1.97,0.349,0.786,0.0079 (inactive),0.935,-2.2 (inactive),0.887 (inactive),0.204 (inactive),-0.818 (inactive),1.28,0.305,0.495,1.46,0.0134
COc1cc2c(cc1OC)CN(C(=O)[C@@H]1[C@H]3C(=O)O[C@H](c4ccccc4)[C@H](c4ccccc4)N3[C@H](c3ccc(OCCO)cc3)[C@@]13C(=O)Nc1ccc(C#CC4(O)CCCCCC4)cc13)CC2,0.367,1.18,-0.226,0.966,1.41,1.13,-0.989,1.38,0.831,-7.42 (inactive),0.754,-3.13 (inactive),-1.35 (inactive),-0.608 (inactive),0.419 (inactive),1.51,-0.164,0.746,1.09,1.44
CN(C)CCCNC(=O)[C@@H]1c2ccccc2C(=O)N(Cc2ccccc2Cl)[C@H]1c1ccc(CO)cc1,1.3,0.51,-0.0522,0.462,-0.0713,-0.0728,1.53,-0.92,1.05,-0.751 (inactive),-0.12,-1.77 (inactive),0.388 (inactive),-0.206 (inactive),-0.343 (inactive),-0.34,-0.182,1.59,0.798,-0.12

# Reference: PubChem BioAssay
